Where a structure was tested more than once in an assay, its records may differ in their call. The source made the active and inactive calls. Rule for the calls: active = hit-call score of the fitted dose curve at least 0.9, where 1 is the maximum; inactive = score below 0.9.
Read-out: E-selectin (Homo sapiens) (UniProt P16581)
Assay: BSK_SAg_Eselectin: BioMAP Diversity Plus: SAg Assay for Eselectin Biomarker Activity (AID 2283091)
Settings: primary human HUVEC with PBMC; actives raise or lower the signal
Method: BSK_SAg is a cell-based, multiplexed-readout assay that uses umbilical vein endothelium and peripheral blood mononuclear cells, a human vascular primary cell co-culture, with measurements taken at 24 hours after chemical dosing in a 96-well plate.BSK_SAg_Eselectin is an assay component measured in the BSK_SAg assay. It measures E-selectin antibody related to regulation of gene expression using ELISA technology.Data from the assay component BSK_SAg_Eselectin was analyzed into 1 assay endpoint. This assay endpoint, BSK_SAg_Eselectin, was analyzed with bidirectional fitting relative to DMSO as the negative control and baseline of activity. Using a type of binding reporter, gain or loss-of-signal activity can be used to understand changes in the signaling as they relate to the gene SELE. Furthermore, this assay endpoint can be referred to as a primary readout, because this assay has produced multiple assay endpoints where this one serves a signaling function. To generalize the intended target to other relatable targets, this assay endpoint is annotated to the cell adhesion molecules intended target family, where the subfamily is selectins.
The levels of cell surface (or secreted, indicated by the prefix "s") biomarker endpoints were measured by ELISA. Overt cytotoxicity to cells in confluent adherent cultures (all systems other than the BT system) was assessed by measuring total protein levels using sulforhodamine B (SRB) staining in parallel cultures at the time of biomarker measurements, indicated as SRB endpoints. For proliferation assays for adherent cell types, individual cell types are cultured at sub-confluence and relative cell numbers quantified by SRB staining at time points optimized for each system (48 h: 3C and CASM3C systems; 72 h: BT and HDF3CGF systems; 96 h: SAg system). SRB was performed by staining cells with 0.1% SRB after fixation with 10% TCA and reading wells at 560 nm.Viability and proliferation of PBMC (T cells) was quantified by Alamar Blue reduction for the SAg and BT systems. For PBMC viability (referred to as PBMC Cytotoxicity within the assay endpoint names), cells were plated (75,000/well in a 96-well plate) and then chemical samples added for 1 h before addition of activators, SEB and TSST-1 (20 ng/mL final concentration each). Cells were incubated for 90 h. Then, Alamar Blue (20 uL/well) (Invitrogen, Cat DAL1100) was added for 6 h, and the plates were read with a fluorescence microplate reader at 546/580 nm (excitation/emission). For PBMC proliferation, cells were plated and activated as above but incubated for only 16 h prior to addition of Alamar Blue. Plates were read after 6 h.

Chain of E-selectin (Homo sapiens) (P16581 whole entry, looked up): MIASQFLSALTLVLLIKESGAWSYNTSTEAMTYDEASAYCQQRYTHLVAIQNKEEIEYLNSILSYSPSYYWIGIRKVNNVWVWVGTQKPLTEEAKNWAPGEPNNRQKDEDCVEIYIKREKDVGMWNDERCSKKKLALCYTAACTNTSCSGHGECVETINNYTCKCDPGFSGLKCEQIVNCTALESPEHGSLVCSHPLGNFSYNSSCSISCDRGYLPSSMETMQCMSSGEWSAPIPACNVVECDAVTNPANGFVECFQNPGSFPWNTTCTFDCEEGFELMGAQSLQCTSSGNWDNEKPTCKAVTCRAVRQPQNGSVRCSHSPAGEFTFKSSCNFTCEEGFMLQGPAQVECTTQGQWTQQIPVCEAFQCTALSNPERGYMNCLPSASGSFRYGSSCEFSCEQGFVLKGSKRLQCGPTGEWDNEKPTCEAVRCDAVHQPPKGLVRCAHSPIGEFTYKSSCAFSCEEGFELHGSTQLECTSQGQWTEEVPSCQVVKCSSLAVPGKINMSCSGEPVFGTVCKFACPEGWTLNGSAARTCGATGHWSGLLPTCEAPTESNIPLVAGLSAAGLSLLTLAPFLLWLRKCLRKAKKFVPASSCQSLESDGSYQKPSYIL

Structure (SMILES)	outcome	AC50
CC(C)(C)OOC(=O)c1ccccc1	inactive	–
CCCCOC(=O)c1ccccc1C(=O)OCc1ccccc1	inactive	–
COC(=O)c1ccccc1N	inactive	–
CN(C)c1ccccc1	inactive	–
[As]#[In]	inactive	–
CN(C)[C@@H]1C(=O)C(C(N)=O)=C(O)[C@@]2(O)C(=O)C3=C(O)c4c(O)cccc4[C@@](C)(O)[C@H]3C[C@@H]12	inactive	–
CCCCCCCCOC(=O)c1ccc(C(=O)OCCCCCCCC)c(C(=O)OCCCCCCCC)c1	inactive	–
CC(O)CCO (stereo not given)	inactive	–
C=CCc1ccc2c(c1)OCO2	inactive	–
CC(C)COC(=O)c1ccccc1C(=O)OCC(C)C	–	20 µM (active)
O=C(Oc1ccc(Br)cc1)N1CCN2CCC1CC2	inactive	–
Nc1ccc(Cc2ccc(N)cc2)cc1	–	13.6 µM (active)
CC(C)(O)c1cnn2c(-c3ccc(F)c(-c4c(F)cccc4C#N)c3)cnc2n1	inactive	–
[Cl-].[Cl-].[Hg+2]	–	20 µM (active)
c1ccc(N=Nc2ccccc2)cc1	inactive	–
CC(C)(C)OOC(C)(C)CCC(C)(C)OOC(C)(C)C	inactive	–
c1ccc2c(c1)-c1cccc3cccc-2c13	–	31.6 µM (active)
CC(C)(OOC(C)(C)c1ccccc1)c1ccccc1	–	37 µM (active)
N#CC(Br)(Br)C(N)=O	inactive	–
CS(=O)(=O)NC(=O)c1cc(Oc2ccc(C(F)(F)F)cc2Cl)ccc1[N+](=O)[O-]	inactive	–

Structure (SMILES)	outcome	AC50
c1ccc(NNc2ccccc2)cc1	inactive	–
Clc1ccccc1Cl	inactive	–
CCN(CC)CCO	inactive	–
Oc1ccccc1Cl	inactive	–
[O-][Cl+]O	inactive	–
CCCCCCCCn1sccc1=O	–	12.8 µM (active)
CN(C)C(=O)Nc1ccc(Cl)cc1	inactive	–
Oc1ccc2ccc3cccc4ccc1c2c34	–	30.7 µM (active)
CO[C@@H]1[C@H](OC(=O)NC(=O)CCl)CC[C@]2(CO2)[C@H]1[C@@]1(C)O[C@@H]1CC=C(C)C	–	3.89 µM (active)
CCN(CC)N=O	inactive	–
Nc1ccc(Cl)cc1N	–	8.35 µM (active)
Clc1ccc(Cl)c(Cl)c1	inactive	–
O=C(Nc1ccccc1)c1ccccc1I	inactive	–
O=C(O)C1C2CCC(O2)C1C(=O)O (stereo not given)	inactive	–
CC(C)N(Cc1ccccc1)C(=O)C(C)(C)C	inactive	–
O=C1CCCO1	inactive	–
CCNS(=O)(=O)C(F)(F)C(F)(F)C(F)(F)C(F)(F)C(F)(F)C(F)(F)C(F)(F)C(F)(F)F	inactive	30 µM (active)
O=C(N[C@H](c1ccccc1)[C@@H]1CN2CCC1CC2)c1c(Cl)ccc(C(F)(F)F)c1Cl	inactive	–
COP(=S)(OC)SCN1C(=O)c2ccccc2C1=O	inactive	–
